KB-3-1 tox – KB-3-1 parental cell cytotoxicity | KB-3-1 viability, CellTiter-Glo ATP luminescence, 72 h | Potency, µM (highest dose often 46.1 µM), hits mostly cytotoxic | actives 1.4% (n = 400,000); further: nearly all actives have a fitted effect of over 60% in size
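Cells are dispensed, compounds pinned in, plates held at 37 °C for 72 h, then CellTiter-Glo is added and luminescence read after 10 minutes. Cell line: parental KB-3-1 in phenol-red-free DMEM, 10% FBS.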
TDP1 cell noCPT – qHTS for Inhibitors of human tyrosyl-DNA phosphodiesterase 1 (TDP1): qHTS in cells in absence of CPT; DT40 Tdp1-/- hTDP1 cells, no CPT, ATP luminescence, 48 h; AID 686978, 2013; actives 15% (n = 420,000); Potency, µM (titrated, usually from 46.2 µM), for inactives: top-dose activity change, negative = growth inhibition, most hits filed as inhibitors; further: nearly all actives have a fitted effect of over 55% in size
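Growth kinetics read by CellTiter-Glo luminescence after ≥48 hr at 37 °C. Cells: DT40 Tdp1-/- stably carrying human TDP1, 400 per well, compound exposure in the absence of CPT (DMSO vehicle).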
HT1080 IDH1KD tx – toxicity to HT-1080 IDH1 knockdown cells (counter line). AID 686971. HT-1080 IDH1 knockdown viability, ATP luminescence, 48 h. Potency, µM (highest dose often 46.1 µM), without a hit: at the highest dose activity, negative = toxicity, most hits filed as cytotoxic. actives 2% (n = 360,000);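 further: 0% = DMSO wells and -100% = cell-free medium wells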
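IDH1KD HT-1080 cells, 750/well, RPMI + 5% FBS; compound pinned after 2 h settling; 48 h, 37 °C; CellTiter-Glo luminescence; % activity normalised to DMSO and no-cell wells; curves fitted, classed by r2 and efficacy.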
DT40 TDP1 CPT – growth inhibition of DT40 Tdp1-/-;hTDP1 cells with camptothecin (screen for TDP1 inhibitors). chicken DT40 Tdp1-/-;hTDP1 cells + 20 nM CPT, ATP luminescence, 48 h. Potency, µM (highest dose often 46.2 µM), inactives show top-dose activity change, negative = growth inhibition, usual class: inhibitors. actives 12% (n = 420,000); further: nearly all actives have a fitted effect of over 55% in size
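Cell growth measured by CellTiter-Glo luminescence after a minimum 48 h, 37 C compound exposure with 20 nM CPT in Tdp1-knockout DT40 cells stably expressing hTDP1, seeded 400/well; qHTS titration format.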
KB-V1 MDR tox – kills drug-selected multidrug resistant KB-V1 cells; KB-V1 MDR cells viability, CellTiter-Glo, 72 h; AID 1347076; actives 3.4% (n = 400,000); Potency, µM (doses to about 46.1 µM), actives largely listed as cytotoxic; further: nearly all actives have a fitted effect of over 60% in size
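qHTS viability screen in drug-selected KB-V1 MDR cells: 72 h compound treatment at 37 degrees C, ATP luminescence end point.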
HT1080-NT tox – kills 2HG-producing HT-1080-NT fibrosarcoma cells. HT-1080-NT fibrosarcoma viability, CellTiter-Glo ATP luminescence, 48 h. actives 1.6% (n = 360,000). AID 686970. Potency, µM (top dose mostly 46.1 µM), for the others: top-dose activity, negative = less viability, usual class: cytotoxic;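 further: NT is the 2HG producing partner of a matched IDH1 knockdown line; 0% = DMSO-treated cells and -100% = media-only wells without cells; nearly all actives have a fitted effect of over 55% in size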
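HT-1080-NT; 750 cells/well; 5% FBS RPMI; 48 h compound, 37 degrees C; CellTiter-Glo luminescence; curve fitting and curve-class assignment.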
* marks the source's active call; other numbers are inactive results; i = inactive; ? = inconclusive; . = not tested or not shown; ! = repeats disagree; [ ] = another dose, or the depositor's remark. Hits are enriched below; roughly 19% of the tested compounds scored in any of these assays. The call rests on the fitted dose curve; in most records, active means well fitted curve in the direction sought with a large enough effect; inconclusive means small, poorly fitted or top-dose-only effect, or another doubt; inactive means no such curve, though single readings can be large; an effect the other way counts as inactive or inconclusive. Unless noted, on the % scale 0 is the no-effect control and ±100 the full control effect; potency means the concentration at half of the fitted maximal effect.

SMILES	KB-3-1 tox	TDP1 cell noCPT	HT1080 IDH1KD tx	DT40 TDP1 CPT	KB-V1 MDR tox	HT1080-NT tox
COC(=O)c1cc2occc2n1Cc1ccc(F)cc1Cl	i	-25%	.	-24%	i	.
COc1ccc(-c2cc(NC=O)c3ncc(-c4cccc(C(F)(F)F)c4)n3c2)c(OC)c1	?	15µM*	13µM*	18µM*	?	?
CN(C)CCCN(C(=O)c1ccc2c(c1)CCCC2)c1nc2ccc(Cl)cc2s1	?	15µM*	?	15µM*	10µM*	?
Cc1nc([N+](=O)[O-])c(C(=O)OCc2ccccc2Br)n1C	?	?	-3%	-19%	21µM*	-10%
CC(=O)NC(=S)Nc1ccccc1N1CCCCC1	i	-15%	0%	-6%	i	-3%
CN(C)c1nc2ncn(Cc3ccccc3)c2c(=O)[nH]1	i	28%	3%	-2%	i	6%
CC(C)(C)OC(=O)Nc1ccccc1-n1nnnc1C(C(=O)c1ccccc1)N1CCN(c2ccccn2)CC1 (stereo unspecified)	i	?	-1%	?	i	4%
COc1ccc(Cl)cc1NC(=O)CN(C)C(=O)C12CC3CC(CC(Cl)(C3)C1)C2	i	23µM*	?	?	?	-9%
O=C(O)CCC/C=C\C[C@@H]1C(/C=C/[C@@H](O)COc2cccc(C(F)(F)F)c2)[C@@H](O)C[C@@H]1O (stereo partly specified)	.	-5%[4.12 µM]	.	5%[4.12 µM]	.	.
CCOC(=O)C1CCN(C(c2cc3c(C)ccc(C)c3[nH]c2=O)c2nnnn2C2CCCCC2)CC1 (stereo unspecified)	i	?	0%	28µM*	?	9%
Cc1nc2ccccc2n1C(C)c1nc2ccccc2n1CC(=O)c1ccc(OC(F)(F)F)cc1 (stereo unspecified)	i	?	-22%	?	?	-3%
COc1ccc(N2C(=O)CSC23C(=O)N(Cc2ccc(C)cc2)c2ccccc23)cc1Cl (stereo unspecified)	?	.	.	.	18µM*	.
COCCN=C1N[C@@H](c2ccccc2)C(C(=O)OC)=C(C)N1Cc1ccccc1	i	23µM*	9%	?	i	2%
COc1ccc(-c2c(=O)n(OC)c3ccccc3[n+]2[O-])cc1OC	i	15µM*	-2%	12µM*	i	-3%
O=c1cc(-c2ccccc2)oc2c1ccc1ccccc12	.	?	.	14%	.	.
O=C(Cn1cc(SCc2ccc(C(F)(F)F)cc2)c2ccccc21)N1CCCCCC1	.	?	.	18µM*	.	.
O=C(CN1C(=O)c2cccc3cccc1c23)NC1CCCCC1	i	-4%	18%	11%	i	4%
COc1ccc(NC(=O)[C@H](C)NC(=O)C2CCN(S(=O)(=O)c3ccc(C)cc3)CC2)cc1OC	i	8%	-3%	-1%	i	0%
CN(c1ccc(F)cc1)S(=O)(=O)c1ccc(Cl)c(C(=O)NCC(c2ccco2)N2CCCCC2)c1 (stereo unspecified)	i	2.3µM*	-7%	2.3µM*	?	-4%
CCN1CCN(Cc2nc3cc(NC(=O)c4ccccc4[N+](=O)[O-])ccc3n2CC)CC1	i	-8%	.	-13%	i	.
COC(=O)c1c(NC(=O)CS(=O)(=O)c2ccccc2)sc(C)c1C	i	21µM*	-12%	?	i	-4%
O=c1cc(-c2ccccc2)c2ccc(O)c(CN3CCCCC3)c2o1	i	-13%	-7%	-9%	13µM*	-8%
CCC/C=C/c1ccc(CN2C(C(C)C)C(=O)N(Cc3cn(Cc4ccco4)nn3)CCS2(=O)=O)cc1 (stereo unspecified)	i	23µM*	?	?	i	?
COc1ccc(-c2ccc3c(c2)C2CC3CCN2C(=O)C(C)(C)C)cc1 (stereo unspecified)	?	21µM*	-1%	?	i	-2%
CC(C)(C)c1ccc(-c2nc(SCC(=O)Nc3ccc(Cl)cc3)[nH]c(=O)c2C#N)cc1	.	-5%	.	-24%	.	.
SMILES	KB-3-1 tox	TDP1 cell noCPT	HT1080 IDH1KD tx	DT40 TDP1 CPT	KB-V1 MDR tox	HT1080-NT tox
CC(C)C[C@@H](CN1CCCC1CN1C(=S)NC[C@@H]1Cc1ccccc1)N1C[C@H](Cc2ccc(O)cc2)N(CCc2ccccc2)C1=S (stereo partly specified)	?	?	-1%	18µM*	?	?
CCC/C=C(\CCC)C(NC(=O)c1ccc(C(=O)OC)cc1)c1ccc(C(=O)OC)cc1 (stereo unspecified)	i	7.3µM*	0%	9.2µM*	i	-25%
CCC(CC)C(=O)Nc1cccc(C(=O)Nc2nccs2)c1	i	23µM*	1%	?	?	11%
CCN(C(=O)Cc1c(C(=O)O)c(C)cn1C)c1cccc(Cl)c1	i	-17%	.	-22%	i	.
O=c1cc(-c2ccccc2)[nH]n1-c1nc2ccccc2[nH]1	?	?	13µM*	?	?	11µM*
CC(C)CCn1c(O)c(N=NC(=O)Cn2ccc(C(F)(F)F)n2)c2ccccc21	i	23µM*	-4%	21µM*	i	-1%
C[C@H](CO)N1C[C@H](C)[C@@H](CN(C)S(C)(=O)=O)Oc2c(NC(=O)C3CCCCC3)cccc2C1=O	i	-5%	-1%	-14%	i	1%
C=CCN(CC(=O)Nc1cccnc1)S(=O)(=O)c1ccc(Cl)cc1	i	-18%	2%	-21%	i	0%
Cc1ccc(NC(=O)c2nc(S(=O)(=O)Cc3ccccc3F)ncc2Cl)cc1C	?	2µM*	.	0.89µM*	?	.
Cc1cccc(S(=O)(=O)c2cn(C)c3cc(N4CCCCCC4)c(F)cc3c2=O)c1	.	-11%	.	6%	.	.
Cc1cccn2c(=O)c3cc(C(=O)NC(C)c4ccccc4)c(=N)n(CCOCCO)c3nc12 (stereo unspecified)	i	26µM*	.	23µM*	i	.
COc1cc(NC(=O)c2ccccc2[N+](=O)[O-])c(C(=O)O)cc1OC	i	-4%	2%	-1%	i	7%
COc1cc2c(cc1OC)CC(C(=O)NCc1ccccc1)NC2 (stereo unspecified)	i	-22%	7%	2%	i	-2%
